In PubChem BioAssay (EPA / NIEHS) one finds AC50 and outcome data, which are given here for four compounds.

Results filed as inconclusive are left out. Active and inactive are the calls of the source. How the source made its calls, unless noted: active means hit-call score of the fitted dose curve at least 0.9, where 1 is the maximum; inconclusive means response in the unintended direction; inactive means score below 0.9.

The target in test [1] is Estrogen receptor (Homo sapiens) (UniProt P03372). The test can be described thus: NVS_NR_hER: NovaScreen (NVS) Nuclear Receptor Binding Assay for human Estrogen Receptor (ER) (AID 2283348). Summed up:
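Cell-free MCF7-derived ER preparation, specific radioligand displaced by test compound, read by scintillation counting 18 h post-dosing. Duplicate single-point 25 uM screen, then concentration-response confirmation; DMSO baseline.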

Test [2] is described as follows: TOX21_p53_BLA_p2_viability: Viability Assessment in the Tox21 HCT-116 p53 Agonism Beta-lactamase Assay, Phase 2 (AID 2283591).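 Further: actives lower the ATP signal meaning cytotoxicity.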 In short, it runs like this:
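Cytotoxicity readout: CellTiter-Glo ATP luminescence, 30 min at room temperature, after the beta-lactamase read. Cells were HCT116 exposed 16 h at 37C to compounds pin-transferred at 217-fold dilution from DMSO stocks.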

For test [3], the target named is Cellular tumor antigen p53 (Homo sapiens) (UniProt P04637). The test can be described thus: TOX21_p53_BLA_p2_ratio: Tox21 HCT-116 p53 Agonism Beta-lactamase Assay, Ratio, Phase 2 (AID 2283592). In short, it runs like this: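 First, HCT116 reporter cells settle for 5 h at 37C. Next, DMSO compound solutions are pinned in (217-fold dilution) and left 16 h. Finally, CCF4-AM substrate is loaded 2 h at room temperature and the 460/530 nm ratio read.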
Cellular tumor antigen p53 (Homo sapiens), sequence (P04637 whole entry, looked up): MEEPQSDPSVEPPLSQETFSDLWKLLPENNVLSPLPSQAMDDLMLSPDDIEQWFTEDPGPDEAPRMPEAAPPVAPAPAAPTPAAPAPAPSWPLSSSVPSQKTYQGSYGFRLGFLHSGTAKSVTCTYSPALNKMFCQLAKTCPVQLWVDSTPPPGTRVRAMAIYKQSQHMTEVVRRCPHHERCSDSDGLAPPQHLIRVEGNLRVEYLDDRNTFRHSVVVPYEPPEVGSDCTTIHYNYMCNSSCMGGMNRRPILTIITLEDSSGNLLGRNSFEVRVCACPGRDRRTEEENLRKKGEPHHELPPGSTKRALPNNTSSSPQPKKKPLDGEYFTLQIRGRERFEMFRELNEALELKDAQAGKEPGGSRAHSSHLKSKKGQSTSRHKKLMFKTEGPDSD

Test [4] can be described thus: TOX21_p53_BLA_p3_viability: Viability Assessment in the Tox21 HCT-116 p53 Agonism Beta-lactamase Assay, Phase 3 (AID 2283593).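 Further: cells exposed to compound for 16 h before reading.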 In short, it runs like this: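 Cellular ATP was quantified by CellTiter-Glo luminescence, read after 30 min at room temperature. Beforehand, HCT116 cells (4000/well) received compound 5 h post-seeding, 217-fold diluted from DMSO, then incubated 16 h at 37C.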

In test [5] the target is Cellular tumor antigen p53 (Homo sapiens) (UniProt P04637). The test can be described thus: TOX21_p53_BLA_p3_ratio: Tox21 HCT-116 p53 Agonism Beta-lactamase Assay, Ratio, Phase 3 (AID 2283596). In short, it runs like this: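 Cells were seeded at 4000/well, rested 5 h at 37C, then dosed with DMSO compound solutions (217-fold dilution) for 16 h. CCF4-AM substrate was loaded for 2 h at room temperature, and the 460/530 nm emission ratio was fitted for gain of signal versus DMSO.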

The nature of test [6]: TOX21_p53_BLA_p4_viability: Viability Assessment in the Tox21 HCT-116 p53 Agonism Beta-lactamase Assay, Phase 4 (AID 2283597).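 Further: hits lower the luminescence signal meaning cytotoxicity.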 In short, it runs like this:
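4000 HCT116 cells per well; 5 h attachment; compounds from DMSO, 217-fold dilution; 16 h at 37C. Then CCF4-AM, 2 h RT, followed by CellTiter-Glo, 30 min RT, luminescence. Decrease = cytotoxicity.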

Test [7] has as its target Cellular tumor antigen p53 (Homo sapiens) (UniProt P04637). The test can be described thus: TOX21_p53_BLA_p5_ratio: Tox21 HCT-116 p53 Agonism Beta-lactamase Assay, Ratio, Phase 5 (AID 2283599). Summed up:
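Beta-lactamase reporter ratio (blue 460 nm over green 530 nm, 405 nm excitation) after 2 h CCF4-AM loading, in HCT-116 cells exposed 16 h at 37 C to compounds pinned at 217-fold dilution. Increases relative to DMSO baseline scored.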

Test [8] can be described thus: TOX21_p53_BLA_p5_viability: Viability Assessment in the Tox21 HCT-116 p53 Agonism Beta-lactamase Assay, Phase 5 (AID 2283600). Summed up:
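Decreased CellTiter-Glo luminescence denotes lost viability. Exposure: 16 h at 37C, 5% CO2, with compounds from DMSO stocks diluted 217-fold in wells of 4000 cells.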

The target in test [9] is Cellular tumor antigen p53 (Homo sapiens) (UniProt P04637). The test can be described thus: TOX21_p53_BLA_p4_ratio: Tox21 HCT-116 p53 Agonism Beta-lactamase Assay, Ratio, Phase 4 (AID 2283601). In short, it runs like this:
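Signal is the blue/green (460nm/530nm) ratio of cleaved versus uncleaved CCF4-AM substrate, read after 2 h substrate loading. Cells were HCT116 carrying the p53-responsive beta-lactamase reporter, dosed 16 h at 37C, 5% CO2; CellTiter-Glo measured in parallel.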

The nature of test [10]: CCTE_Harrill_HTTr_Viability_MCF7: CCTE's 6-hour Cell Viability Assessment for the High-Throughput Transcriptomics (HTTr) Platform, in MCF-7 cells cultured in DMEM + 10% fetal bovine serum, Harrill Lab (AID 2284010; active means hit-call score of the fitted dose curve at least 0.9, where 1 is the maximum; inactive means score below 0.9). Summed up:
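PI exclusion, high-content imaging; 8-pt dilution series, 6 h exposure; bidirectional fit vs DMSO (neg. ctrl/baseline); gain of signal = loss of membrane integrity.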

Test [11] can be described thus: CCTE_Harrill_HTTr_Apoptosis_MCF7: CCTE's 6-hour Apoptosis Assessment for the High-Throughput Transcriptomics (HTTr) Platform, in MCF-7 cells cultured in DMEM + 10% fetal bovine serum, Harrill Lab (AID 2284011; active means hit-call score of the fitted dose curve at least 0.9, where 1 is the maximum; inactive means score below 0.9). Summed up:
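MCF-7 cells in DMEM + 10% FBS exposed 6 h to chemicals over an eight-point dilution series. Caspase-3/7 activation imaged by high-content CellEvent Green staining; fitted bidirectionally versus DMSO.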

Test [12] addresses bovine Gamma-Aminobutyric Acid Type A Receptor BDZ, alpha 1 site (GABARa1), GABRA1 (gene 780973) (UniProt P08219). The test can be described thus: NVS_LGIC_bGABARa1: NovaScreen (NVS) Ligand-Gated Ion Channel Assay for bovine Gamma-Aminobutyric Acid Type A Receptor BDZ, alpha 1 site (GABARa1) (AID 2283321). In short, it runs like this:
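Bovine cortex membrane preparation, benzodiazepine site on GABA-A alpha1; specific radioligand displacement read after 0.75 h by filtration and scintillation. Screen at 25 uM, then singleton titrations up to 50 uM; DMSO baseline.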

Test [13] deals with rat Gamma-Aminobutyric Acid Type A Receptor BDZ, alpha 6 site (GABARa6), Gabra6 (gene 29708) (UniProt P30191). The test can be described thus: NVS_LGIC_rGABARa6: NovaScreen (NVS) Ligand-Gated Ion Channel Assay for rat Gamma-Aminobutyric Acid Type A Receptor BDZ, alpha 6 site (GABARa6) (AID 2283339). Summed up:
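Actives from a 25 uM duplicate screen were retested in concentration series (max 50 uM). Specific radioligand displacement from rat cerebellar membranes was counted by filter-based scintillation at 1 h; DMSO served as baseline.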

Estrogen receptor (Homo sapiens), sequence (P03372 whole entry, looked up): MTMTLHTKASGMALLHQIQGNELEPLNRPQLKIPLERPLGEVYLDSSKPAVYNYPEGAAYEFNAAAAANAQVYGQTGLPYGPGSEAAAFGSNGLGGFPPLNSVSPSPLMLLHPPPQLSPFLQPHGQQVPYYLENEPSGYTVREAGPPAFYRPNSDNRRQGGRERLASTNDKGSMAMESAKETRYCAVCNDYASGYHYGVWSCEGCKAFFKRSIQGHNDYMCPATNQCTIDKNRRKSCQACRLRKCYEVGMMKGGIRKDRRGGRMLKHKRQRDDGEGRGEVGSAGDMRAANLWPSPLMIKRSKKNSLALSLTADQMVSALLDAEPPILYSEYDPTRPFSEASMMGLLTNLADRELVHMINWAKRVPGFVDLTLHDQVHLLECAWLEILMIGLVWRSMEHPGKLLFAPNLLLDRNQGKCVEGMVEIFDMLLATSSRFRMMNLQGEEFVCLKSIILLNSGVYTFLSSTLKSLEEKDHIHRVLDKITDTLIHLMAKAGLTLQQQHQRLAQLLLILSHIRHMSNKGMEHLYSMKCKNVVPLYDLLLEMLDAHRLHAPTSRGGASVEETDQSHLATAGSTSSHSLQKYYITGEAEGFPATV
bovine Gamma-Aminobutyric Acid Type A Receptor BDZ, alpha 1 site (GABARa1), GABRA1 (gene 780973), sequence (P08219 whole entry, looked up): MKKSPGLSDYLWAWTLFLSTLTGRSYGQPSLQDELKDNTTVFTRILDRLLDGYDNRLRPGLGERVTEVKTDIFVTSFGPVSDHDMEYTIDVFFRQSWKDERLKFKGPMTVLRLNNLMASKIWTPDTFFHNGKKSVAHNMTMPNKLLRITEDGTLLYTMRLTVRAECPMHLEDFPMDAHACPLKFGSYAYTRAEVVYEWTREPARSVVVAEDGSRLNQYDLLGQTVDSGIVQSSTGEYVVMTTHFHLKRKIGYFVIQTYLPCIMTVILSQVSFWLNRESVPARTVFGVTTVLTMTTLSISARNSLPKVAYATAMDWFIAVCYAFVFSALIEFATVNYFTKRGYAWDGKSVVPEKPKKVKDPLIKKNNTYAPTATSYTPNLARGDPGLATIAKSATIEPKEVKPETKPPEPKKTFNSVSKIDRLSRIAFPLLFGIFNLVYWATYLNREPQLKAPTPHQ
rat Gamma-Aminobutyric Acid Type A Receptor BDZ, alpha 6 site (GABARa6), Gabra6 (gene 29708), sequence (P30191 whole entry, looked up): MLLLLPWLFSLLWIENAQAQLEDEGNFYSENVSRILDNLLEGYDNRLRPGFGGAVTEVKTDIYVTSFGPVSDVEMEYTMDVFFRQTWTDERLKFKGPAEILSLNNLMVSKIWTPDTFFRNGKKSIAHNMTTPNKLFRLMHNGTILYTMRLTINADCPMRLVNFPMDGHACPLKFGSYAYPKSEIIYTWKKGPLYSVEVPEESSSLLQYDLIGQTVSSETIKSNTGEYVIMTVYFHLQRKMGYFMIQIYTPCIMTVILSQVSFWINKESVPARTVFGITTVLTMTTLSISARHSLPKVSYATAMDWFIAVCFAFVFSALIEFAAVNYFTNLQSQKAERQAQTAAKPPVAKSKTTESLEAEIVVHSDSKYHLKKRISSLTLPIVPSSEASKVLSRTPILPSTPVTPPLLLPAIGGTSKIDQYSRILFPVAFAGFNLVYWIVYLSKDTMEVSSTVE

Broadly, the AC50 is the midpoint of the concentration-response curve, whichever way the signal moves. For the compound `CC(=O)[O][Pb]([c]1ccccc1)([c]1ccccc1)[c]1ccccc1`, the AC50 was 8.22 µM (active) in test [1]; 0.458 µM (active) in test [2]; 23.3 µM (active) in test [3]; 4.03 µM (active) in [4]; 38.7 µM (active) in [5]; 0.655 µM (active) in test [6]. Also, the figures for the AC50 in [7], in [8] and in test [9] were 32.7 µM (active), 1.32 µM (active) and 32.5 µM (active), respectively.
`N#Cc1sc2c(=O)c3ccccc3c(=O)c=2sc1C#N`: the AC50 was 10.3 µM (active) in test [1]; 14.9 µM (active) in [2]; 0.333 µM (active) in [3]; 52.2 µM (active) in [5]; 8.76 µM (active) in test [6]; 0.347 µM (active) in [7]. Besides, the results for the AC50 in [8], in test [9] and in test [10] were 7.3 µM (active), 6.18 µM (active) and 11.1 µM (active), respectively. In test [11], the result was inactive.
Consider `C1=CCCC=CCCC=CCC1`, for which, in [12], the result was inactive.
Consider `Cc1ccc(C(C)C)c(O)c1`, for which the compound was classed as inactive in test [13].
